Assay results as given in PubChem BioAssay (NCI).
About 83,000 compounds went through this panel and 20% of them were active in at least one assay; those are over-represented in the sample as a whole.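 Growth was measured after 48 h exposure to one concentration of compound in 96-well plates. Values under 10 count as active.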 Values without a mark were called inactive. Activity calls are given as the source filed them.

Tested on: OVCAR-4 ovarian
Assay: NCI-60 one-dose screen, 48 h (100 = growth as untreated, 0 = no growth, -100 = all killed)
Details: 10 µM unless noted

Row | Compound | growth
1 | CC1(C)[C@@H](O[C@@H]2OC[C@@H](O[C@@H]3O[C@H](CO)[C@@H](O)[C@H](O)[C@H]3O[C@@H]3OC[C@@H](O)[C@H](O)[C@H]3O)[C@H](O)[C@H]2O[C@@H]2O[C@H](CO)[C@@H](O)[C@H](O)[C@H]2O)CC[C@]2(C)[C@H]3CC[C@]45OC[C@@]6(CC[C@](C)(C=O)C[C@H]64)[C@H](O)C[C@@]5(C)[C@]3(C)CC[C@@H]12 | -67.1% (active)
2 | O=C(CCl)NNc1nccc(Nc2ccc(S(=O)(=O)Nc3ccncc3)cc2)n1 | 36.8%
3 | CS(=O)(=O)Nc1cc(-c2ccc3ncc(C#N)c(Nc4ccc(F)c(Cl)c4)c3c2)cnc1Cl | -6.46% (active)
4 | Cc1[nH]c(C2CC(c3ccc(C(F)(F)F)c(F)c3)=NN2c2ccccc2)c(C)c1C(=O)NCC(F)(F)F (stereo not given) | 92.5%
5 | O=P(O)(O)OCC1OC(n2cnc3c(NCc4ccco4)ncnc32)C(O)C1O (stereo not given) | 15.7%
6 | C=CN(C(=O)N1CCN(c2cc3c(cc2F)c(=O)c(C(=O)O)cn3C2CC2)CC1)c1nc(-c2ccc(OC)cc2)cs1 | 35.3%
7 | CC(=O)Oc1ccc(OC(C)=O)c2ccccc12 | -96.4% (active)
8 | O=C1c2ccccc2C(=O)c2c1cc1c(c2[N+](=O)[O-])OCO1 | 19.2%
9 | Cc1cccc2c1C[C@@]1(C2=O)C(c2ccc(C(C)(C)C)cc2)=NOS1=O (stereo not given in full) | 86.3%
10 | COc1cccc(Nc2ncnc3cc(NC(=O)CCl)ccc23)c1 | -59.5% (active)
11 | NC(N)=NS(=O)(=O)c1ccc(NC2=C(I)C(=O)c3ncccc3C2=O)cc1 | 93%
12 | Cc1c(CN)cc(-c2ccc(Cl)cc2)n1-c1ccccc1 | 40.3%
13 | O=C1Nc2ccccc2C1(c1c[nH]c2ccccc12)c1c[nH]c2ccccc12 | -25.2% (active)
14 | CCn1c(-c2cc3c([nH]c4ccccc43)c(-c3cccc(O)c3)n2)n[nH]c1=S | 54.8%
15 | CCN(CC)c1ccc(/C=N/NC(=O)Cc2ccc(Nc3ccnc(C(F)(F)F)c3)cc2)c(O)c1 | 20.9%
16 | COc1ccc2c(c1)c(-c1nc(-c3c[nH]c4ncccc34)cs1)cn2CCCN1CCOCC1 | 41.5%
17 | CNC(C)[C@H]1CCC2C3CC=C4C(=O)[C@@H](NC(=O)C=C(C)C)CC[C@]4(C)C3CC[C@@]21C (stereo not given in full) | -13.3% (active)
18 | CN(Cc1ccccc1)c1nc(Cl)c(C2CC(c3ccccc3)=NN2c2ccccc2)s1 (stereo not given) | 88.5%
19 | N#CC1=C(N)Oc2ccc3ccccc3c2C1c1ccc([N+](=O)[O-])cc1 (stereo not given) | 69.3%
20 | COc1ccc(C(=O)Cn2c(C(=O)c3ccc(OC)cc3)nc3ccccc32)cc1 | 47.6%

Row | Compound | growth
21 | CC1C(/C=N/NC(N)=S)C(C#N)(C#N)C1(C#N)C#N (stereo not given) | 103%
22 | O=C(Cc1ccc(/C=C/C(=O)c2ncc[nH]2)cc1)Nc1cc(C(F)(F)F)cc(C(F)(F)F)c1 | 100%
23 | CCOC(=O)c1ccccc1-c1c2ccc(=[N+](C)C)cc-2oc2cc(N(C)C)ccc12 | 17.9%
24 | CCN1C(=O)N(CC)C2C1NN=c1s/c(=C\c3ccc(C(F)(F)F)cc3)c(=O)n12 (stereo not given) | 46%
25 | Cc1nn(-c2ccccc2)c(N)c1N=C1NC(=O)/C(=C/c2ccc(Br)cc2)S1 | 95.6%
26 | O=C(c1c[nH]c2ccccc12)c1n[nH]c(=S)n1-c1cccc(Br)c1 | 87.1%
27 | Cc1ccc(/C=C/C(=O)Nc2ncc(Cc3ccc(F)cc3)s2)o1 | 85.4%
28 | O=C1/C(=C\c2cccc3nccnc23)SC(=S)N1CCc1ccc(O)cc1 | 89.4%
29 | COc1cccc(/C=C/C(=O)c2cccc(Nc3nc(Nc4ccccc4)nc(Nc4ccccc4)n3)c2)c1 | 84.1%
30 | C=C1C(=O)O[C@H]2[C@H]1CC/C(COC(=O)c1cc3cc(Cl)ccc3[nH]1)=C\CC[C@@]1(C)O[C@@H]21 | -81.9% (active)
31 | COc1ccc(Cn2cc(C(=O)N=Nc3c(O)[nH]c4c(C)cccc34)nn2)cc1 | -28.2% (active)
32 | NC(=O)c1cnc(Nc2cccc(N)c2)nc1NCCCNC(=O)C1CCC1 | 88.5%
33 | CC1=C2[C@@H](CC1)[C@]1(C)O[C@@](C3CCCCC3)(C[C@H]1OC(=O)CO)[C@H]2OC(=O)/C=C/c1ccccc1 | 92.9%
34 | O=C(Nc1cnc(Nc2ccc(N3CCOCC3)nc2)nc1Oc1ccc(C(F)(F)F)cc1)c1ccncc1 | 80.3%
35 | Cc1c2cccnc2c(C)c2c1c1cc(CO)ccc1n2C | 33.3%
36 | CCN1CCN(CC(=O)Nc2ccc(-c3cn4c(n3)sc3cc(Oc5ccnc(C(=O)NC)c5)ccc34)cc2)CC1 | 87.5%
37 | COc1cc(OC)c2sc(-c3ccc(-n4cncc4-c4cc(OC)c(OC)c(OC)c4)cc3)nc2c1 | 50.2%
38 | Ic1ccccc1I | 101%
39 | CCC1S/C(=N\N=C(\C)c2cc3cc(Cl)ccc3o2)N(c2ccccc2)C1=O (stereo not given) | 107%
40 | CN(CCCNC(=O)CCOCCOCCOCCNC(=O)Cc1ccc2ccc3cccc4ccc1c2c34)CCCNc1cc(-c2ccc3ccccc3c2)nc2ccccc12 | -90.6% (active)
